This is part of a sample that, as a whole, favours compounds with a hit. Of some 83,000 tested, about 20% had one in any assay.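 Testing used 96-well plates and a 48-hour single-concentration exposure. Example: -40 means 40% of the starting cells died.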 Unmarked numbers belong to inactive results. Activity calls are given as the source filed them. The calls were made as follows: active = growth percent below 10; inactive = the rest.
Each molecule was assayed on BT-549 breast (assay: NCI-60 one-dose screen, 48 h (100 = growth as untreated, 0 = no growth, -100 = all killed)). Conditions: 10 µM unless noted.
With `C=CC[Se]C(=O)Cc1c(C)n(C(=O)c2ccc(Cl)cc2)c2ccc(OC)cc12` the growth was 0.594% (active). In the case of `CCC(=C(c1ccc(OCCN2CCCCC2)cc1)c1ccc(OCCN2CCCCC2)cc1)c1ccc(Cl)cc1`, the growth is reported as -91.7% (active). `Cc1ccc(/C=C2\COc3ccc(O)cc3C2=O)cc1` showed a growth of 79.1%. With `COc1cc2nc3cc([N+](=O)[O-])ccc3c(NCCNCC(C)O)c2cc1OC` (stereo unspecified) the growth was -40.5% (active). For `O=C(NNC(=O)c1ccc(NC(=O)c2ccccn2)cc1)Nc1ccc([N+](=O)[O-])cc1`, the growth was 94.6%. Work on `O=C(Nc1ccc(Oc2cccc(F)c2)c(Cl)c1)c1cccnc1` yielded a growth of 48.6%. In the case of `CCCc1c(OC(=O)c2ccccc2)nc2[nH]c(=O)sc2c1C`, the growth is reported as 95.1%. Molecule `CCCCCN1C(=O)/C(=c2\sc3n(c2=O)C2C(NN=3)N(CC)C(=O)N2CC)c2ccccc21` (stereo unspecified) has a growth of 19.5%. For `CCOC(=O)c1cc(C)n(-c2ccc(C(=O)O)cc2)c1C`, the growth was 76.1%. In the case of `CC/C=C\C[C@H](O)C/C=C1/C(=O)C=C[C@@H]1C/C=C\CCCC(=O)N(C)C`, the growth is reported as -34.8% (active). `NC(=O)CSc1oc(-c2ccccc2)nc1S(=O)(=O)c1ccc(Br)cc1` gave a growth of 62.1%. With `COc1cc(-c2nccc3[nH]c(-c4ccc5cc[nH]c5c4)nc23)cc(OC)c1OC` the growth was 18.4%. With `Cc1ccc(-c2nc([P+](c3ccccc3)(c3ccccc3)c3ccccc3)c(S(=O)(=O)c3ccc(C)cc3)o2)cc1` the growth was 8.67% (active). For `COC(CC(F)F)c1cn(S(=O)(=O)c2ccc(C)cc2)c2ccccc12` (stereo unspecified), the growth was 34.9%. `Cc1ccc(C[P+](c2ccccc2)(c2ccccc2)c2ccccc2)cc1` was tested, and the growth was 0.272% (active). Work on `Cn1cc(-c2nonc2-c2cn(C)c3ccccc23)c2ccccc21` yielded a growth of 31.1%. In the case of `CC1=C2[C@@H](CC1)[C@]1(C)O[C@@](C(C)C)(C[C@H]1OC(=O)[C@H](C)O)[C@H]2OC(=O)/C=C/c1ccccc1`, the growth is reported as 15.9%. In the case of `Cc1c(-c2ccc(O)cc2)n(Cc2ccc(OCCN3CCCCCC3)cc2)c2ccc(O)cc12`, the growth is reported as 84%. Molecule `CCOC(=O)C(=O)C(C(=O)OCC)c1ccccc1` (stereo unspecified) has a growth of 97.3%. Work on `CS(=O)(=O)c1ccc(-c2cnn3ccc(-c4cccc(S(=O)(=O)C5CC5)c4)nc23)cc1` yielded a growth of 53.4%. In the case of `N#Cc1nc(-c2ccc(F)cc2)oc1S(=O)(=O)N1CCOCC1`, the growth is reported as 98.5%.

Reference: PubChem BioAssay (NCI)
